According to PubChem BioAssay (NCI):
The panel holds about 83,000 compounds, 20% with a hit somewhere; the sample as a whole holds those more often.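 Cell lines were cultured in 96-well plates, exposed to a single compound concentration, and assessed for percent growth 48 hours later.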 Unmarked numbers belong to inactive results. Calls of active or inactive are those of the source. Rule for the calls: active = growth percent below 10; inactive = the rest.

Tests used:
Assay in all cases: NCI-60 one-dose screen, 48 h (100 = growth as untreated, 0 = no growth, -100 = all killed)
Conditions in all cases: 10 µM unless noted
T-47D breast = tested on: T-47D breast
BT-549 breast = tested on: BT-549 breast
MDA-MB-435 melanoma = tested on: MDA-MB-435 melanoma
SW-620 colon = tested on: SW-620 colon
MCF7 breast = tested on: MCF7 breast
HCT-116 colon = tested on: HCT-116 colon
HCC-2998 colon = tested on: HCC-2998 colon
KM12 colon = tested on: KM12 colon

Structure (SMILES) | growth (T-47D breast) | growth (BT-549 breast) | growth (MDA-MB-435 melanoma) | growth (SW-620 colon) | growth (MCF7 breast) | growth (HCT-116 colon) | growth (HCC-2998 colon) | growth (KM12 colon)
N#Cc1c(NC(=O)c2ccc(Br)cc2)sc2c1CCCC2 | 47.2% | 52.2% | -22.8% (active) | 19.2% | 13.1% | 22.3% | 68.6% | 25.3%
CCN(CC)CCOc1ccc(/C(=C(\C)c2ccc(F)c(OC)c2)c2ccc(Cl)cc2)cc1 | 18.8% | 59.7% | 15% | -7.8% (active) | -3.59% (active) | 1.56% (active) | -33.2% (active) | -3.3% (active)
O=S(=O)(NCCNc1cc(-c2c(-c3cccc(O)c3)nc3sccn23)ccn1)c1ccc(Br)cc1 | 23.8% | 55.2% | 26.1% | 76.8% | 37.4% | 47.9% | 95.3% | 51.3%
Cc1ccc(/C=C(\C#N)n2nnc3cc(Cl)c(Cl)cc32)cc1 | 15.1% | 7.89% (active) | -46.7% (active) | 16.3% | 6.58% (active) | 8.31% (active) | 13.6% | 0.682% (active)
Nc1c(-c2nc3ccc(Br)cc3c(=O)[nH]2)nnn1-c1ccccc1 | 78.3% | 63.1% | 72.2% | 88.1% | 78.7% | 48.2% | 80.6% | 61.6%
Cn1cc(-c2ccc3nc(-c4ccc(CC(=O)Nc5cc(C(C)(C)C)no5)cc4)cnc3c2)cn1 | 26% [30 µM] | 53.3% [30 µM] | 26.2% [30 µM] | 34.5% [30 µM] | 87.1% [30 µM] | 15.3% [30 µM] | 47.3% [30 µM] | 6.95% [30 µM] (active)
CN1C(=O)CCC(N2C(=O)c3cccc(NCCOCCOCCNC(=O)c4cc5c(o4)C(=O)c4ccccc4C5=O)c3C2=O)C1=O (configuration not stated) | 11.1% | -95.4% (active) | -94.6% (active) | -3.3% (active) | -65% (active) | -21.9% (active) | -62.2% (active) | -11.8% (active)
Clc1ccc(-c2nnc(Cn3ccnc3)o2)cc1 | 100% | 120% | 105% | 98.6% | 94.4% | 90.5% | 110% | 105%
NC(N)=N/N=C(/c1ccccc1)c1ccccc1F | 3.86% (active) | 70.8% | -56% (active) | 40% | 15.9% | -28.7% (active) | 2.85% (active) | 13.8%
Nc1nc(N)c(-c2ccc(Cl)cc2)c(/C=C/c2ccc([N+](=O)[O-])cc2)n1 | 84.7% | 92.3% | 41.9% | 26.4% | 82.2% | 48.9% | 77.6% | 83.1%
CCC(=O)OC1=C(C)SC2=NC(c3ccc(Cl)c(Cl)c3)=CC(c3cc(OC)c(OC)c(OC)c3)N21 (configuration not stated) | 97.5% | 103% | 103% | 109% | 94.1% | 95% | 110% | 107%
COc1cc(-c2ncn(/C=C\c3nnco3)n2)cc(C(F)(F)F)c1 | 28.9% | -13.8% (active) | 2.34% (active) | 14.6% | 8.23% (active) | 3.16% (active) | 7.01% (active) | 10.7%
C=C1C(=O)O[C@H]2[C@H]1CC/C(COC(=O)/C=C\C(=O)NCc1ccc(Cn3c(=O)sn(-c4ccc(OC)cc4)c3=O)cc1)=C\CC[C@@]1(C)O[C@@H]21 | -51.6% (active) | -51.8% (active) | -65.8% (active) | -53.6% (active) | -51.4% (active) | -65.5% (active) | -75.7% (active) | -64.5% (active)
COc1ccc(/C=C2\COc3ccc(O)c(O)c3C2=O)c(OC)c1 | 48% | 57.8% | 21% | 64% | 31.2% | 59.4% | 104% | 45%
CNC(=O)c1c(NC(=O)c2ccc(C(C)(C)C)cc2)sc2c1CCC(=O)C2 | -23.5% (active) | 1.12% (active) | -9.83% (active) | -62.3% (active) | 8.99% (active) |  | 23.3% | -7.97% (active)
C=C(Cl)COC(=O)C(C)(C)O | 99.1% | 104% | 104% | 107% | 93.3% |  | 102% | 102%
C[C@]12CCC(=O)C[C@H]1CC[C@@H]1[C@@H]2CC[C@@]2(C)[C@H]1CC[C@]2(O)C(=O)CO | 99.5% | 105% | 102% | 108% | 91.1% | 110% |  | 110%
O=C1CC(c2ccc3c(c2)OCO3)Nc2cc3c(cc21)OCO3 (configuration not stated) | 59.5% | 32.7% | -34.6% (active) | 25.1% | 13.9% |  | 17.6% | 15.2%
COc1ccc(C2CC(c3ccc4ccccc4c3)=NN2c2nc(O)c(C3=c4cc(Cl)ccc4=NC3=O)s2)cc1 (configuration not stated) | -79.9% (active) | -26% (active) | -64.6% (active) | -42.4% (active) | -22.4% (active) |  | -54.1% (active) | -59.3% (active)
COc1c(C)cnc(CSc2nc(-c3ccc(C)cc3)cn2-c2ccc(Cl)cc2)c1C | 88.1% | 102% | 110% | 100% | 102% |  | 106% | 105%
O=C(O)C1C[C@](O)(c2ccc(F)cc2)[C@@H](c2ccc(F)cc2)O1 (some centres not stated) | 88.2% | 71% | 99.1% | 116% | 97.5% |  | 115% | 131%
Cc1ccc(O)c(C(=O)c2ccccc2Cl)c1 | 108% | 93.8% | 93.2% | 98.4% | 101% |  | 56.2% | 116%
COc1ccc(C2=NC(=O)NC2c2ccc(OC)cc2)cc1 (configuration not stated) | 62.5% | 90.6% | 9.83% (active) | 38.7% | 29.3% | 47% |  | 41.1%
O=c1[nH]c(=O)n(C2CC(O)C(CO)O2)cc1CO (configuration not stated) | 87.7% | 82.1% | 99% | 96.6% | 65.4% | 91.4% |  | 103%
COc1ccc(-c2cc(-c3ccc(Nc4nc(Nc5ccccc5)nc(Nc5ccc(Cl)cc5)n4)cc3)nc(N)c2C#N)cc1 | -32% (active) | -50.6% (active) | -58.5% (active) | -45.6% (active) | -32.7% (active) | -88.5% (active) |  | -12.5% (active)
CCCN1CCN(c2ccc3nc(-c4ccc5nc(-c6ccc(OCC)c(OCC)c6)[nH]c5c4)[nH]c3c2)CC1 | 10.7% | -64% (active) | -88.2% (active) | -65.9% (active) | -59.5% (active) |  | -79.5% (active) | -54.8% (active)
COc1ccc(N(C)c2nc(Cl)nc3cnn(C)c23)cc1 | 43.5% | -13.9% (active) | -22.8% (active) | 27.8% | 15.4% |  | 17.6% | 6.55% (active)
Nc1nc(I)c2ncn(C3OC(CO)C(O)C3O)c2n1 (configuration not stated) | 94.9% | 69.7% | 91.6% | 114% | 96.6% |  | 103% | 115%
Cc1ccc(Nc2ccc(Nc3ccc(C)cc3S(=O)(=O)O)c3c2C(=O)c2ccccc2C3=O)c(S(=O)(=O)O)c1 | 111% | 103% | 103% | 92% | 92.2% |  | 112% | 96.7%
